Data published in PubChem BioAssay (NCATS).
Results filed as inconclusive are left out. Active and inactive are the calls of the source. Calls come from the whole dose curve; as a rule, active = well fitted inhibition curve with a large enough effect; inconclusive = small, poorly fitted or top-dose-only effect; inactive = flat fitted curve, though single readings scatter.

How the values were obtained:
Assay in all cases: qHTS profiling for inhibitors of Plasmodium falciparum proliferation (AID 504749); note: nearly all actives have a fitted effect of over 60% in size
Conditions in all cases: P. falciparum in erythrocytes, SYBR Green DNA, 72 h; series mostly up to 28.7 µM
CP268 = test system: CP268
Outline: (§1)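 In a 72 h erythrocytic culture (37 C, humidified, 5% CO2) at 2.5% hematocrit and 0.3% starting parasitemia, compounds were tested; SYBR Green I in detergent lysis buffer stained parasite DNA overnight.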

CP269 = test system: CP269
Outline: as §1

CP286 = test system: CP286
Outline: as §1

CP291 = test system: CP291
Outline: as §1

CP297 = test system: CP297
Outline: as §1

CP305 = test system: CP305
Outline: as §1

CP315 = test system: CP315
Outline: as §1

CP325 = test system: CP325
Outline: as §1

CP329 = test system: CP329
Outline: as §1

CP335 = test system: CP335
Outline: as §1

DFO2036 = test system: DFO2036
Outline: as §1

DIV14 = test system: DIV14
Outline: as §1

DIV17 = test system: DIV17
Outline: as §1

DIV30 = test system: DIV30
Outline: as §1

Dd2 = test system: Dd2
Outline: as §1

ECU = test system: ECU
Outline: as §1

FAB9 = test system: FAB9
Outline: as §1

GB4 = test system: GB4
Outline: as §1

HB3 = test system: HB3
Outline: as §1

ICS = test system: ICS
Outline: as §1

Measured: Potency

COc1ccc(C(=O)N2CCN(CC(=O)N3CCOCC3)CC2)cc1
inactive: all assays above

CC(=O)NS(=O)(=O)c1ccc(N)cc1
inactive: all assays above

CCOc1cc(NC(C)=O)ccc1C(=O)OC
inactive: all assays above

O=C(CCBr)N1CCN(C(=O)CCBr)CC1
inactive: all assays above

OCC(O)CS (stereo not given)
inactive: all assays above

CC(C)CCOC(=O)c1ccc(N(C)C)cc1
inactive: all assays above

C[C@@H](N)C(=O)O
inactive: all assays above

CCCCCC(N)=O
inactive: all assays above

CCCCCCCCCCCCCCCCC(C(=O)O)C(O)(CC(=O)O)C(=O)O (stereo not given)
inactive: all assays above

CCCCCCCC(=O)OCC(COC(=O)CCCCCCC)OC(=O)CCCCCCC
inactive: all assays above

Cc1ccccc1N=Nc1ccc(N=Nc2c(O)ccc3ccccc23)c(C)c1
inactive: all assays above

NS(=O)(=O)c1ccc(C(=O)O)cc1
inactive: all assays above

CC(C)=CCC/C(C)=C/CO
inactive: all assays above

COc1ccc(O)cc1
inactive: all assays above

CN(C(=O)c1c(O)c2ccccc2n(C)c1=O)c1ccccc1
inactive: all assays above

CCc1cccc(CC)c1NC(=O)CN(CC(=O)O)CC(=O)O
inactive: all assays above

O=S1(=O)OC(c2ccc(O)cc2)(c2ccc(O)cc2)c2ccccc21
inactive: all assays above

CC(CSC(=O)c1ccccc1)C(=O)N1C[C@@H](Sc2ccccc2)C[C@H]1C(=O)O (stereo not given in full)
inactive: all assays above

NC(=O)CC[C@@H](N)C(=O)O
inactive: all assays above

Cc1cccc(C)c1NC(=O)CC12CCCN1CCC2
inactive: all assays above

COc1cc(C(=O)NCCCCCC(=O)O)cc(OC)c1OC
inactive: all assays above

O=c1[nH]c(=O)c2ccccc2o1
inactive: all assays above

CN/C(=C\[N+](=O)[O-])NCCSCc1csc(CN(C)C)n1
inactive: all assays above

CC(N)CCCC(C)(C)O (stereo not given)
inactive: all assays above

O=C(NCN1CCOCC1)c1cnccn1
inactive: all assays above

O=C1c2cccc(O)c2C(=O)c2c(O)cccc21
inactive: all assays above

CCN(CC)C(=O)c1cccc(C)c1
inactive: all assays above

CN1C(C)(C)CCCC1(C)C
inactive: all assays above

O=C(O)c1ccccc1OP(=O)(O)O
inactive: all assays above
